Experimental data reported in PubChem BioAssay AID504465 (National Center for Advancing Translational Sciences (NCATS), 2011).
About 210 (10%) of roughly 2,100 compounds were called active. Roughly 53% stayed inconclusive and do not appear here. The call rests on the fitted dose curve; in most records, active means well fitted inhibition curve with a large enough effect; inconclusive means small, poorly fitted or top-dose-only effect, or effect the other way; inactive means no such curve, though single readings can be large or run the other way. Some of the results follow.

Assay: IN Cell qHTS Assay for Inhibitors of the mTORC1 Signaling Pathway in MEF (Tsc2-/-, p53-/-) Cells: Sytravon; further: nearly all actives have a fitted effect of over 60% in size
Settings: phospho-rpS6 immunofluorescence, 24 h; series mostly up to 38.3 µM; activity, negative = inhibition: at the top concentration
Method in brief: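 Immunofluorescence of rpS6 phosphorylation (Ser235/236) in mouse embryonic fibroblasts lacking Tsc2 and p53, after 24 h compound exposure; Hoechst-normalized signal imaged, each well scored as % active cells relative to rapamycin (7.5 nM) and DMSO controls.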
Potency means the concentration at half of the fitted maximal effect.

activity, negative = inhibition, inactive:
Cc1scc(CN2CCN(c3ccccc3F)CC2)c1C -3.84%
COc1ccc(CNC(=O)c2c(Nc3ccccc3C)sc(C(=O)c3ccccc3)c2N)cc1 -15.4%
Cc1cccc(Nc2ncc(NC(=O)c3cccc(F)c3)c(Nc3cccc(C)c3)n2)c1 -24.6%
COc1ccc(-n2nnnc2C2CCN(S(=O)(=O)c3cc(Cl)ccc3OC)CC2)cc1 -13.3%
Cc1ccc(C(=O)c2cn(CC(=O)NCc3ccccc3Cl)c3nc(C)ccc3c2=O)cc1 1.08%
CCn1ccc2cc(S(=O)(=O)N3CCCN(C(=O)NCC(C)C)CC3)ccc21 -7.24%
O=C(Nc1ccc(F)c(F)c1)c1cc(S(=O)(=O)N2CCc3ccccc32)ccc1F 6.25%
CC(C)C(=O)OC1=CN(Cc2ccccc2)S(=O)(=O)c2ccccc21 1.95%
COc1ccc(N2CCN(Cc3nc(-c4ccc(C)cc4)no3)CC2)cc1 -10.8%
Cc1ccc(CN2CCC(CNC(=O)Nc3ccc(Cl)cc3)C2)cc1 (stereo unspecified) -64.5%
CCOC(=O)C1CCCN(C(=O)Cn2c(=O)cc(C)c3c(C)nn(C)c32)C1 (stereo unspecified) -0.372%
COc1ccc(-c2nn(C)c3sc(C(=O)Nc4cccc(F)c4)cc23)cc1OC 0%
CCC1CN(C(=O)NCc2cccc(OC)c2)c2cc(Cl)ccc2O1 (stereo unspecified) -9.57%
COc1ccccc1CNC(=O)C(=O)NCC(c1cccnc1)N1CCN(c2ccc(F)cc2)CC1 (stereo unspecified) -26.1%
Cc1c(C(=O)Nc2cccc(F)c2)oc2c1-c1nn(Cc3c(F)cccc3Cl)cc1CC2 -85.4%
CCCS(=O)(=O)c1ncc(Cl)c(C(=O)Nc2scc(-c3ccccc3)c2C(=O)OCC)n1 -21.1%
CSc1ncc(Cl)c(C(=O)N(C)c2ccccc2)n1 -7.39%
Cc1c(C(=O)OC2CCC(C)CC2)[nH]c2c1C(=O)CC(c1ccc(F)cc1)C2 (stereo unspecified) -18.9%
CC(C)CN(CC(C)C)S(=O)(=O)c1ccc(C(=O)Nc2sc3c(c2C(N)=O)CCN(C(C)C)C3)cc1 6.25%
COc1cccc(-n2c(SCC(=O)Nc3c(C)cc(C)cc3C)nc3c([nH]c4ccccc43)c2=O)c1 -8.87%
Cc1ccccc1Nc1c(-c2cccc(N(C)C)c2)nc2ccc(Br)cn12 24.1%
CC(=O)N1CCOc2cc(S(=O)(=O)Nc3c(C)cccc3C(C)C)c(Cl)cc21 -13%
CCN(CC)S(=O)(=O)c1ccc2oc(C(=O)NCc3ccccc3OC)c(C)c2c1 4.33%

Potency, active:
CS(=O)(=O)N(CC(=O)NCCc1ccccc1)c1cc(C(F)(F)F)ccc1Cl 8.26 µM
CSc1ccc(CCNC(=O)C(C)n2nc(C)c3sc4ccccc4c3c2=O)cc1 (stereo unspecified) 1.17 µM
COc1ccc(N(Cc2ccccc2)C(=O)c2nc(S(C)(=O)=O)ncc2Cl)cc1 2.33 µM
